From PubChem
Only some compounds are listed: those with a hit (about 1.8% of all), similar ones and a draw of the others.
m5-HT2A agonist: mouse Htr2a agonists via beta-arrestin recruitment, primary screen, cell-based, luminescence | activation, % at 7.6 µM | CHO-K1 mHTR2A beta-arrestin complementation; percent of 30 µM serotonin response | 360,000 compounds, 0.66% hits;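 active means activation above a run cutoff, the mean activation of all tested compounds plus 3 SD, cut at about 14% in these data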
NPR2 activator: human GC-B receptor activators, primary screen, HEK293 GC-B cells, cGMP TR-FRET, EC30 CNP. activation, % at 10 µM. 370,000 compounds, 0.11% hits. Atrial natriuretic peptide receptor 2 (Homo sapiens), P20594. 0% at EC30 CNP, 100% saturating CNP;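 active means activation at 10 µM reaching about 35% in either raw or pattern-adjusted values, limit read from the data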
GC-A act: GC-A stimulated cGMP production enhancers – HEK293 GC-A cells, cGMP TR-FRET, EC30 ANP, primary screen; Atrial natriuretic peptide receptor 1 (Homo sapiens), P16066; 0% at EC30 ANP, 100% saturating ANP; activation, % at 10 µM; 370,000 compounds, 0.14% hits; in the data active means activation above about 40%
bovine MsrA act: bovine MsrA enzyme activators, primary screen, biochemical, absorbance, HTS; Methionine sulfoxide reductase A (Bos taurus); activation, % at 10.6 µM; 360,000 compounds, 0.3% hits; purified bovine MsrA, absorbance read-out; in the data active means activation above about 7.5%
MsrA inh: bovine MsrA enzyme inhibitors, primary screen, biochemical, absorbance, HTS | Methionine sulfoxide reductase A (Bos taurus) | purified bovine MsrA, absorbance read-out | inhibition, % at 15.5 µM | 360,000 compounds, 0.75% hits | AID 651718, 2012; in the data active means inhibition above about 4.5%
MOR ag counter: OPRM1 agonists via beta-arrestin recruitment, confirmation, counter-screen for mouse HTR2A agonist project, cell-based, luminescence, single concentration. shares compounds with m5-HT2A agonist. U2OS OPRM1 beta-arrestin PathHunter; DMSO 0%, DAMGO 9.3 µM 100%. activation, % at 9.3 µM. 2,300 compounds, 5.3% hits;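 active means mean activation above the mean of DMSO-only wells plus 3 SD, cut at about 0.5% in these data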
Target sequence (P35372 whole entry, looked up): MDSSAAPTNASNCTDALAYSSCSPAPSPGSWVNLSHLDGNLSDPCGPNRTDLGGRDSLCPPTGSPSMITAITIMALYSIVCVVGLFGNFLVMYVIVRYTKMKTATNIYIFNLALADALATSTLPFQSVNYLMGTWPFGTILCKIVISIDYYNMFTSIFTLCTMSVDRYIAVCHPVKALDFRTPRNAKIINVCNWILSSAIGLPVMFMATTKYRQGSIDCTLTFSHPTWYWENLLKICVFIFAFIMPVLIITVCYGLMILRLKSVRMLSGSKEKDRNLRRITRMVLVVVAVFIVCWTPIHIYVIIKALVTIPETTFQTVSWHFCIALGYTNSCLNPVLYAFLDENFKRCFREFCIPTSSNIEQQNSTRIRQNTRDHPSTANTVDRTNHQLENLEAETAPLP
m5-HT2A ag conf: mouse HTR2A agonists, beta-arrestin recruitment, confirmation, cell-based, luminescence, CHO-K1 PathHunter, triplicate; shares compounds with m5-HT2A agonist; DMSO 0%, 30 µM serotonin 100%; activation, % at 7.6 µM; 2,300 compounds, 19% hits; AID 624381, 2012;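 active means mean activation across triplicates above the hit threshold derived in the original primary screen, cut at about 15% in these data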
Numbers stand for hits; . = inactive; / = no result shown.

SMILES	m5-HT2A agonist	NPR2 activator	GC-A act	bovine MsrA act	MsrA inh	MOR ag counter	m5-HT2A ag conf
COCCCN1C(=O)C(=O)/C(=C(/O)c2ccc(S(=O)(=O)N3CCOCC3)cc2)C1c1ccc(C)cc1 (stereo not given)	18.0	.	.	.	.	.	.
COc1ccc2[nH]cc(CCNC(=S)NC3CCCC3)c2c1	.	.	.	.	.	/	/
CC(NCc1ccco1)C(=O)N1CCN(Cc2ccccc2F)CC1 (stereo not given)	/	.	.	/	/	/	/
CCOc1ccc(/C=N/N2C(C)CCCC2C)cc1 (stereo not given)	17	.	.	.	.	.	.
COc1ccc(-n2c(CNC(=O)COc3ccccc3)n[nH]c2=S)cc1	.	.	.	.	.	/	/
COc1cccc(C(O)c2nc(/C=C/c3ccccc3)cs2)c1 (stereo not given)	.	.	.	.	.	/	/
CC(C)(C)NC(=O)C(c1cc2ccccc2o1)n1c(=O)c(-c2cc3ccccc3[nH]2)nc2ccccc21 (stereo not given)	31.5	.	.	/	.	.	.
CCOc1cc(C(=O)NCC(=O)N/N=C/c2sccc2C)cc(OCC)c1OCC	16.7	.	.	.	.	.	.
Cc1cc(C(=O)Nc2ccc(F)cc2)n(-c2ccccc2)n1	/	.	.	/	/	/	/
COc1cccc(-n2c(-c3ccccc3)c[nH]c2=S)c1	22	.	.	.	.	0.5	.
C[C@@H]1CN([C@@H](C)CO)S(=O)(=O)c2ccc(-c3ccccc3)cc2O[C@@H]1CN(C)Cc1ccccc1C(=O)O	19	.	.	.	.	.	.
CC(CCN1CCC(C(O)(c2ccccc2)c2ccccc2)CC1)Oc1cc(F)cc(C#N)c1 (stereo not given)	/	.	.	/	/	/	/
COc1ccccc1CNC(=O)COC(=O)c1ccc2c(=O)n3c(nc2c1)CCCCC3	18	.	.	.	.	.	.
Cc1ccc(/C=C/C2=NN(C)C(=O)CC2)cc1	.	.	.	.	.	/	/
O=C(OCCN1CCN(C2CN(Cc3cn(Cc4cccc(F)c4)nn3)S(=O)(=O)C2)CC1)c1cc2ccccc2o1 (stereo not given)	/	.	.	/	/	/	/
CCCCCCCCN1C(=O)[C@@H](CC(=O)N2CCN(C(=O)c3ccco3)CC2)C[C@@]2(C(=O)OC)C1=C[C@H](COCc1ccccc1)O[C@@H]2C	/	.	.	/	/	/	/
COC(=O)[C@]12CCCCC=C1N(Cc1ccc(OC)cc1)C(=O)[C@@H]2CC(=O)N1CCC(c2ccccc2)CC1	/	.	.	/	/	/	/
CCOc1ccc(C(=O)NCC(=O)NNC(=O)C2COc3ccccc3O2)cc1OCC (stereo not given)	19	.	.	.	.	.	.
Cc1ccc(NC(=O)C2CCCN2S(=O)(=O)c2cccnc2)c(C)c1 (stereo not given)	/	.	.	/	/	/	/
COc1ccc(S(=O)(=O)NCC(c2ccc3c(c2)OCO3)N2CCN(c3ccccc3)CC2)cc1 (stereo not given)	18.4	.	.	.	.	.	65.9
O=C(O)c1ccc2c3c(cccc13)C(=O)N(c1ccccc1)C2=O	.	.	.	.	.	/	/
O=C(COc1ccccc1)NCc1n[nH]c(=S)n1-c1ccccc1	16	.	.	.	.	.	.
O=C(OCc1cn(Cc2ccc(F)cc2)nn1)N1CCCC1	/	.	.	/	/	/	/
Cc1ccc2nc(-c3ccc(SCC(=O)N4CCc5ccccc54)nc3)[nH]c2c1	.	.	.	.	.	/	/
O=C(N/N=C/c1ccccc1)c1ccco1	.	.	.	.	.	/	/
SMILES	m5-HT2A agonist	NPR2 activator	GC-A act	bovine MsrA act	MsrA inh	MOR ag counter	m5-HT2A ag conf
O=C(NCCCO)C(=O)NCC1OCCCN1S(=O)(=O)c1cccs1 (stereo not given)	15.5	.	.	.	.	0.9	.
CSc1ccccc1C(=O)N1CCC(CCC(=O)NC2CC2)CC1	15	.	.	.	.	.	.
Cn1c(=O)c(=O)n(C)c2cc(S(=O)(=O)N3CCN(Cc4ccc5c(c4)OCO5)CC3)ccc21	/	.	.	/	/	/	/
Nc1c(C(=O)N2CCOCC2)cnn1Cc1ccccc1	/	.	.	/	/	/	/
CCNc1nc(OC)nc(Oc2ccc(=O)n(-c3ccccc3)n2)n1	18.1	.	.	.	.	.	.
CCCN1C(=O)/C(=C/c2ccc(N3CCCC3)c(C)c2)NC1=S	16.8	.	.	.	.	.	.
CCOC(=O)c1ccc(NC(=O)C23CCC(C)(C(=O)O2)C3(C)C)cc1 (stereo not given)	18	.	.	.	.	.	.
C=CCNC(=O)CN(C(=O)Cc1ccc(Cl)cc1)c1cccc(Br)c1	/	.	.	/	/	/	/
Cn1nnnc1N=N/C(=N/Nc1ccccc1)c1ccccc1	16	.	.	.	.	.	.
Cc1cc(Cl)c(OCCCNCc2ccccc2)c(Br)c1	19.9	.	.	.	.	.	.
C[C@H]1[C@@H](NC(=O)c2ccc(C(F)(F)F)cc2)CC[C@@]23CCCN2C(=O)CCC[C@@H]13	/	.	.	/	/	/	/
CC(Oc1ccccc1Cl)C(=O)N1CCCN(C)CC1 (stereo not given)	.	.	.	.	.	/	/
O=C(CCCCCN1C(=O)C2C3C=CC(C3)C2C1=O)N1CCN(c2ncccn2)CC1 (stereo not given)	/	.	.	/	/	/	/
C=CCn1c(SCC(=O)NCC(=O)OCC)nnc1-c1cccc(OC)c1	20	.	.	.	.	.	.
COc1ccc(C)c2sc(N(CCN(C)C)C(=O)/C=C/c3cccs3)nc12	24	.	.	.	.	1.0	.
CC1(C)CC(=O)C(C(=O)c2ccccc2)C(=O)C1	19	.	.	.	.	.	.
O=C(c1cc(F)ccc1F)N(Cc1ccccn1)CC1CCCO1 (stereo not given)	/	.	.	/	/	/	/
CN=C(c1ccc(C)cc1)n1c(=S)nc(-c2ccc(C)cc2)n(C)c1=S	15	.	.	.	.	.	.
CC(=O)Oc1cc2c(s1)CCN(C(C(=O)C1CC1)c1ccccc1F)C2 (stereo not given)	/	.	.	/	/	/	/
O=C(O)c1ccccc1C(=O)N1CCN(c2ccccc2)CC1	.	.	.	.	.	/	/
